From PubChem BioAssay
The list is not random: actives were taken first. Their share in the collection is about 3.4%.
MEKK2mut PB1 HTS: MEK5 binding signal on mutant MEKK2 PB1, primary screen, biochemical, multiplex bead flow cytometry, Alexa488-MEK5 | AID 1530, 2009 | 0.35% of 290,000 active | percent response, % at 10 µM | Alexa488-MEK5 binding to MEKK2 mutant; in the data active = percent response above about 24%, passing the limit was not always enough
TMEM16A act: TMEM16A chloride channel activators or potentiators, primary screen, cell-based, HTS. B-score at 10 µM. 0.3% of 340,000 active. HEK293 TMEM16A/YFP-H148Q/I152L, iodide quench fluorescence; hits give low values;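 active = fluorescence-ratio B-score plate-corrected deviation score at least 3 library SD below zero, with starting fluorescence score within 5 deviations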;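 also: channel opened by trigger with iodide after compound preincubation; score built on the fluorescence ratio of max minus min over baseline; more negative score means more quench and so TMEM16A activation or potentiation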
MEKK3 PB1 HTS: modulators of MEKK3-MEK5 PB1 binding, primary screen, biochemical, wildtype MEKK3, multiplex bead flow cytometry, Alexa488-MEK5; binding response (% of control), % at 10 µM; AID 1529, 2009; Mitogen-activated protein kinase kinase kinase 3 (Homo sapiens), Q99759; bead-based flow cytometry, Alexa488-MEK5 binding to MEKK3; actives lie on both sides; 0 = blocked by unlabeled MEK5, 100 = vehicle; 1.4% of 290,000 active;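 active = binding response more than 3 SD above or below the average of its plate-row segment, actives on both sides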;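 also: Alexa488 bead fluorescence after subtracting the streptavidin-only scavenger bead signal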
ANO1 block: TMEM16A chloride channel inhibitors, primary screen, cell-based, HTS | Anoctamin-1 (Mus musculus), Q8BHY3 | normalized B-score (activity score, 25-100; higher = stronger inhibition) at 10 µM | 1.2% of 310,000 active | HEK293 TMEM16A/YFP iodide influx fluorescence, ionomycin;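 active = ratio plate-corrected score three or more library SD toward inhibition, starting fluorescence score within five deviations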;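 also: score derived from kinetic fluorescence span divided by baseline fluorescence per well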
NTR1 ag: agonists of human NTR1, primary screen, imaging, U2OS cells, beta-arrestin-GFP, high content; Neurotensin receptor type 1 (Homo sapiens), P30989; NTR1-U2OS beta-arrestin-GFP spot imaging, agonist mode; activation, % at 20 µM; 0.17% of 330,000 active; AID 493036, 2011;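 active = activation at or above 40% of the spot to cytoplasm intensity ratio, with at least 20 cells analyzed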;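 also: 0% = DMSO without peptide and 100% = 100 nM NTR1 peptide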
Target sequence (P30989 whole entry, looked up): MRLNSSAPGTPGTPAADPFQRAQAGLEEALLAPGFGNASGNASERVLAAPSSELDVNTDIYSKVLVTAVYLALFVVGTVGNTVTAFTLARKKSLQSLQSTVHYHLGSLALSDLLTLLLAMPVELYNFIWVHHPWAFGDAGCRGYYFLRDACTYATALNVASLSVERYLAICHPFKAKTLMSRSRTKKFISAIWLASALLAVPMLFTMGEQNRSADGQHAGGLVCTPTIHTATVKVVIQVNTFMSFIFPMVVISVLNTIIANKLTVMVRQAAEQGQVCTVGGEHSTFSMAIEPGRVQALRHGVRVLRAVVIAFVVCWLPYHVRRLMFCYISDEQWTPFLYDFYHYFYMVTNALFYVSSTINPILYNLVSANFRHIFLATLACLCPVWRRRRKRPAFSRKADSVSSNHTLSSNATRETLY
MEKK2 WT-MEK5: modulators of MEK5 binding to wildtype MEKK2, primary screen, biochemical, multiplex bead flow cytometry, Alexa488-MEK5. Mitogen-activated protein kinase kinase kinase 2 (Homo sapiens), Q9Y2U5. Alexa488-MEK5 binding to MEKK2 WT; actives lie on both sides. binding response (% of control), % at 10 µM. 1.1% of 290,000 active; in the data active = binding response below about 67% or above about 130%
MEKK2wt confirm: modulators of MEK5 binding to wildtype MEKK2, confirmation, biochemical, single concentration, multiplex bead flow cytometry; AID 1892, 2009; Alexa488-MEK5 binding to MEKK2 WT; actives lie on both sides; shares compounds with MEKK3 PB1 HTS; 2.4% of 5,900 active; binding response (% of control), % at 10 µM; in the data active = binding response below about 16% or above about 210%; inactive = in between
MEKK2mut-MEK5: mutant MEKK2 PB1-MEK5 binding signal retest – biochemical, single concentration, multiplex bead flow cytometry, confirmation | shares compounds with MEKK3 PB1 HTS | Alexa488-MEK5 binding to MEKK2 mutant | percent response, % at 10 µM | 2% of 5,900 active | AID 1893, 2009; in the data active = percent response mostly above about 71%, no sharp cut-off; inactive = mostly below about 38%;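 also: higher means compound restores mutant binding toward wildtype level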
MEKK3 confirm: MEKK3 wild-type PB1 binding to MEK5, inhibitors, confirmation, biochemical, bead multiplex flow cytometry, single concentration, wildtype | AID 1894, 2009 | Alexa488-MEK5 binding to MEKK3; hits give low values | binding response (% of control), % at 10 µM | 1.8% of 5,900 active | shares compounds with MEKK3 PB1 HTS;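 active = binding response below 72% of control, or above a set upper limit, though filed actives all read lower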;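 also: 100% = DMSO only wells and 0% = binding blocked by excess unlabeled MEK5; lower values mean stronger disruption of MEK5 binding to MEKK3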
An asterisk follows results filed as active; i = inactive; · = no result given; [ ] = remark or other dose.

SMILES	MEKK2mut PB1 HTS	TMEM16A act	MEKK3 PB1 HTS	ANO1 block	NTR1 ag	MEKK2 WT-MEK5	MEKK2wt confirm	MEKK2mut-MEK5	MEKK3 confirm
COc1ccccc1C1CCN(C(=O)c2ccccc2)CC1	7.0	i	102.0	i	1.1	107.0	·	·	·
CSc1ncccc1C(=O)OCC(=O)NC1CCC(C)CC1 (stereo unspecified)	·	i	·	·	-0.5	·	·	·	·
CCCC[N+](CC#Cc1ccccc1)(CCCC)CCCS(=O)(=O)[O-]	-2.0	i	103.0	i	-0.9	98.0	·	·	·
Cc1ccc(CNC(=O)c2cc(C)nn2-c2ccccc2)cc1	18.0	i	115.0	i	1.7	116.0	·	·	·
CCC(=O)Nc1cccc(NC(=O)c2ccc(Br)cc2)c1	1.0	i	135.0*	i	-0.5	107.0	94.0	-12.0	92.0
O=C1[C@H]2[C@@H](c3ccc(F)cc3)N3C(=O)N(c4ccc(Br)cc4)C(=O)[C@@]3(Cc3ccccc3)[C@H]2C(=O)N1C1CCCCC1	-5.0	i	108.0	i	2.9	98.0	·	·	·
O=C(Nc1ccccc1F)c1ccncc1	3.0	i	103.0	i	0.7	107.0	·	·	·
COc1ccc(SC[C@H](Cc2ccccc2)N2CCN(C)CCC2=O)cc1	4.0	i	120.0	i	-5.6	143.0*	117.0	20.0	107.0
NC(=O)C1(C(N)=O)OC1c1ccc(Cl)c(Cl)c1 (stereo unspecified)	7.0	i	103.0	i	-1.3	104.0	·	·	·
NC(=O)C1CCN(C(=O)OCc2ccccc2)CC1	-4.0	i	90.0	i	-0.2	97.0	·	·	·
Cc1cc(NC(=S)N(CCN2CCCCC2)Cc2ccco2)ccc1Cl	12.0	i	106.0	i	3.8	124.0	·	·	·
C=CCn1c(=O)c(C(=O)Nc2cc(C)ccn2)c(O)c2ccccc21	0.0	i	100.0	i	3.5	102.0	·	·	·
CC(C)c1ccc(NC(=O)COc2nnc(-c3cccs3)c(-c3cccs3)n2)cc1	7.0	i	143.0*	i	4.0	112.0	92.0	1.0	94.0
COc1ccc(C2/C=C\CN(C(=O)C3CCCC3)[C@H](Cc3ccccc3)C(=O)N2Cc2ccc(F)cc2)cc1 (stereo partly specified)	1.0	i	133.0*	i	3.2	151.0*	101.0	-6.0	100.0
Cc1ccc([N+](=O)[O-])cc1NC(=S)NC(=O)C(C)(C)C	3.0	i	110.0	i	0.2	100.0	·	·	·
CCCCCCOc1ccc(/C(N)=N/O)cc1	7.0	i	100.0	i	-0.4	100.0	·	·	·
CCSc1nnc(N)s1	-7.0	i	86.0	i	0.7	86.0	·	·	·
O=C(Nc1ccc(OC(=O)c2ccco2)cc1)c1ccco1	0.0	i	100.0	i	-0.5	103.0	·	·	·
CC(=O)Nc1ccc(S(=O)(=O)NCc2ccc3[nH]c(C)cc3c2)cc1	-9.0	i	80.0*[inhibitor]	i	-1.6	72.0*[inhibitor]	83.0	2.0	94.0
O=C(c1ccc([N+](=O)[O-])cc1)N(C1=NCCCCS1)c1ccccc1	-6.0	i	79.0*[inhibitor]	i	-0.8	76.0	159.0	44.0	104.0
COc1ccc(Cl)cc1NC(=O)C(C)Sc1nnc(C2CC2)n1C1CC1 (stereo unspecified)	·	i	·	·	-2.1	·	·	·	·
CCOc1ccc(C(=O)/C=C/c2cn(CN3CCN(C)CC3)c3ccccc23)cc1	41.0*	i	112.0	i	49.2*	204.0*	156.0	27.0	109.0
CCN(CC)CCNC(=O)c1ccc(NC(=O)c2cccc(S(=O)(=O)N3CCc4ccccc43)c2)cc1	·	i	·	·	4.4	·	·	·	·
N#Cc1c(NC(=O)c2ccccc2)sc2c1CCCCC2	1.0	i	106.0	i	9.7	98.0	·	·	·
CN1CCN(C(=O)c2ccc3c(=O)n(-c4ccc(F)cc4)c(=S)[nH]c3c2)CC1	6.0	i	99.0	i	-0.9	103.0	·	·	·
SMILES	MEKK2mut PB1 HTS	TMEM16A act	MEKK3 PB1 HTS	ANO1 block	NTR1 ag	MEKK2 WT-MEK5	MEKK2wt confirm	MEKK2mut-MEK5	MEKK3 confirm
COc1cc(/C(C)=N/NC(=O)Cc2c(C)[nH][nH]c2=O)ccc1O	0.0	i	115.0	i	-1.6	101.0	·	·	·
CC(C)OC(=O)c1cc(C(=O)c2cc(F)ccc2O)coc1=N	1.0	i	91.0	i	3.0	90.0	·	·	·
Cc1ccc(C)c(OCCC(=O)OCC(=O)Nc2cc(S(=O)(=O)N3CCOCC3)ccc2C)c1	·	i	·	i	1.7	·	·	·	·
c1ccc(CNc2nc(NCc3ccccc3)c3ccccc3n2)cc1	140.0*	i	106.0	i	13.0	262.0*	256.0*	116.0*	113.0
CCOC(=O)c1sc(N)c(C(=O)Nc2ccccc2OC)c1C	-2.0	i	107.0	i	0.7	105.0	·	·	·
CC(C)NC(=S)N1CCN(S(=O)(=O)c2cccc(C(F)(F)F)c2)CC1	-1.0	i	97.0	i	0.4	98.0	·	·	·
CCN(CC)CCN(C(=O)c1ccc(S(=O)(=O)N2CCCC2)cc1)c1nc2cc(C)cc(C)c2s1	21.0	i	105.0	i	-0.1	142.0*	135.0	12.0	101.0
COc1ccccc1N1CCN(S(=O)(=O)c2ccccc2F)CC1	-21.0	i	45.0*[inhibitor]	i	-0.4	63.0	106.0	6.0	102.0
O=C(O)/C(=C/c1ccco1)NC(=O)c1ccccc1	-1.0	i	128.0*	i	-0.9	106.0	116.0	8.0	107.0
C=CCn1c(=O)c2ccccc2n2c(SCC(=O)NC(C)C)nnc12	-2.0	i	100.0	·	-0.5	100.0	·	·	·
CC1CC1C(=O)OCC(=O)Nc1ccc(N=Nc2ccccc2)cc1 (stereo unspecified)	5.0	i	136.0*	i	2.9	107.0	99.0	-3.0	95.0
